Hits are enriched below; roughly 1.6% of the tested compounds scored in any of these assays.
GC-B act = GC-B (human) receptor activation | P20594 | HEK293-GC-B cells, CNP EC30, cGMP TR-FRET; 0% at EC30 CNP, 100% saturating CNP | activation, % at 10 µM | 370,000 compounds, 0.11% hits;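 active means activation at 10 µM reaching about 35% in either raw or pattern-adjusted values, limit read from the data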
Efflux pump inh = inhibitors of Candida antifungal efflux pumps expressed in yeast | 330,000 compounds, 0.44% hits | S. cerevisiae Candida pump triplex, Nile Red efflux | inhibition, % at 10 µM;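 active means plate passing quality check with inhibition over a set limit, or well fluorescence over plate mean plus 4 SD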;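 further: Nile Red retained in pooled yeast measured as flow cytometry median fluorescence; 0% = buffer negative control and 100% = Enniatin B positive control; higher means more Nile Red kept so more efflux inhibition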
V-ATPase pH = alters yeast V-ATPase proton transport | 350,000 compounds, 0.37% hits | S. cerevisiae, pHLuorin cytosolic pH fluorescence | response, % at 10 µM; in the data active means response mostly above about 7.3%, no sharp cut-off; inactive means mostly below about 5.4%; further: actives read high
NSD2 HMT inh = inhibitors of human histone methyltransferase NSD2; O96028; NSD2 peptide methylation, AlphaScreen, 120 min; inhibition, % at 12.5 µM; 310,000 compounds, 0.54% hits; in the data active means inhibition above about 50%
Rce1 inhib = blocks yeast Ras-converting enzyme; Q03530; yeast membranes, quenched prenylated peptide cleavage fluorescence; calls only; 290,000 compounds, 0.27% hits;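 active means fall in fluorescence gain of 50% or more versus controls, with final raw signal at or below 3038400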;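 further: plate controls were neutral control wells for no effect and wells lacking membranes for full effect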
NPR1 activator = GC-A (human) enzyme activation | HEK293 GC-A cells, cGMP TR-FRET, EC30 ANP; 0% at EC30 ANP, 100% saturating ANP | activation, % at 10 µM | 370,000 compounds, 0.14% hits; in the data active means activation above about 40%
Alpha artifact = interferes with AlphaScreen signal, flagging NSD2 false positives. AlphaScreen artifact counterscreen, preloaded methylated H4 peptide. shares compounds with NSD2 HMT inh. 1,500 compounds, 9.4% hits. AC35, µM (titrated, usually from 10 µM), without a hit: top-dose activity change, negative = signal loss; call rule not given here
* hit, by the source's call; i = inactive; nt = no result given.

SMILES	GC-B act	Efflux pump inh	V-ATPase pH	NSD2 HMT inh	Rce1 inhib	NPR1 activator	Alpha artifact
O=C(N=C1c2ccccc2CN1c1cccc(S(=O)(=O)N2CCOCC2)c1)c1ccccc1	nt	nt	nt	2	nt	nt	nt
Cc1cc(C)cc(C(=O)OCCN2CCN(C3CN(Cc4cn(Cc5ccc([N+](=O)[O-])cc5)nn4)S(=O)(=O)C3)CC2)c1 (stereo not given)	0	nt	nt	nt	nt	3	nt
Nc1ccc(N(CCO)CCO)cc1	-5	0	-1	117*	i	-15	-4%
O=c1cc(OCc2ccccc2)cc[nH]1	1	0	1	82*	nt	6	1%
CCOC(=O)[C@@]12CCCC=C1N(CCc1ccc(Cl)cc1)C(=O)[C@H]2CC(=O)N1CCCC1	-3	nt	nt	nt	nt	-1	nt
COc1ccc(CN2C[C@]3(C=C(C)Cn4c(=O)n(-c5ccccc5)c(=O)n43)N=C2NC(=O)c2ccccc2)c(OC)c1	5	nt	nt	nt	nt	-1	nt
COC(=O)[C@]12C[C@H](CC(=O)N3CCOCC3)C(=O)N(CCc3ccc(OC)c(OC)c3)C1=C[C@H](COCc1ccccc1)O[C@@H]2C	-3	nt	nt	nt	nt	6	nt
CC1CC(C)CN(C(=O)COC(=O)CN2C(=O)c3ccccc3C2=O)C1 (stereo not given)	0	0	-1	0	nt	-1	nt
Cc1c(NC(=O)C(C)OC(=O)c2sc3ccccc3c2Cl)c(=O)n(-c2ccccc2)n1C (stereo not given)	3	0	-3	3	i	0	nt
CC(=O)c1c(C)nc(-c2ccc(Cl)cc2)nc1N=CN(C)C	2	0	4	66*	i	4	-1%
CN(C)CCNc1nc(-c2ccco2)c2c(c1C#N)CC(C)(C)OC2	1	0	-2	127*	i	0	-1%
O=C1C(Cl)=C(N2CCC(C(=O)O)CC2)C(=O)c2ccccc21	nt	0	1	102*	i	nt	2%
Cc1cc(SCC(=O)Nc2cccnc2Cl)nc2ccccc12	-1	0	3	65*	i	2	-4%
COc1ccc([C@H]2OC(=O)C[C@@H]2C(=O)N2CCN(c3ccccc3F)CC2)cc1OC	11	nt	nt	9	nt	2	nt
COc1ccc(NC(=O)C2CCCNC2)cc1OCC(C)C (stereo not given)	-4	0	0	-3	i	3	nt
CCCCN(C)C(=O)C1CCN(Cc2cccc(OCc3ccccc3)c2)CC1	1	0	0	73*	i	-3	-7%
CC(C)C[C@H]1COc2cccc(F)c2S(=O)(=O)N1Cc1cn(Cc2ccc(Cl)cc2)nn1	8	nt	nt	nt	nt	2	nt
CCC(CC)c1nnc(NC(=O)C23CC4CC(CC(NC(C)=O)(C4)C2)C3)s1	0	0	2	-2	i	4	nt
Cc1ccc(/C=N/n2c(-c3cccnc3)n[nH]c2=S)s1	-5	0	0	4	i	-3	nt
CCCCn1c(NS(=O)(=O)c2ccc(C)cc2)c(S(=O)(=O)c2ccccc2)c2nc3ccccc3nc21	8	1	-12	127*	i	-2	-1%
COc1ccc(NS(=O)(=O)c2cc(NC(=O)Cc3ccccc3F)ccc2N2CCOCC2)cc1	nt	nt	nt	0	nt	nt	nt
COc1ccc(C(C(=O)NC(C)(C)C)N(CCC(C)C)C(=O)CCC(=O)Nc2cc(C)on2)cc1 (stereo not given)	-6	0	-4	29	i	-14	nt
COc1cccc(CNc2cccc3cccnc23)c1O	-6	0	-6	50*	i	4	-5%
Cc1cc(C(=O)COC(=O)c2n[nH]c3ccccc23)c(C)n1C	-4	0	-2	71*	i	2	-2%
Cn1cc2ccc(N)cc2n1	-3	nt	5	87*	nt	-4	0%
SMILES	GC-B act	Efflux pump inh	V-ATPase pH	NSD2 HMT inh	Rce1 inhib	NPR1 activator	Alpha artifact
COc1ccc(C)cc1NCc1ccc(OC)c(C)c1OC	-10	0	0	80*	i	-18	-19%
COc1ccccc1-c1nnc2n1N=C(c1ccc3c(c1)OCO3)CS2	-6	nt	nt	0	nt	3	nt
CCOc1ccccc1NC(=O)c1ccc2ccccc2c1	-9	0	0	-3	i	-8	nt
COc1ccc(COc2ncnc3ccc(Br)cc23)cc1F	4	0	0	122*	i	4	-3%
CCOC(=O)Cn1cc(CN2C(C(=O)OC)CN(Cc3ccc(C)cc3)CCS2(=O)=O)nn1 (stereo not given)	1	nt	nt	nt	nt	4	nt
CCN1C(=O)/C(=C\c2ccc(-c3ccc([N+](=O)[O-])cc3OC)o2)SC1=Nc1cccc(C(=O)O)c1	-5	nt	3	60*	i	-20	-6%
O=C(CN1C(=O)CCSc2ccccc21)Nc1ccc2c(c1)OCCO2	2	0	1	0	i	3	nt
